# Experimental data: PubChem BioAssay (Tox21)
# Results filed as inconclusive are left out. Entries that show only a call come without a potency. The source made the active and inactive calls. Calls follow the shape of the dose curve; as a rule, active = well fitted activation curve with a large enough effect in the repeat runs; inconclusive = weak or mixed curves; inactive = flat fitted curve, though single readings scatter.
# Test: A CellTox Green Cytotoxicity Assay to monitor cytotoxicity in HEK293 cells - 8 hour (AID 1224884); also: nearly all actives have a fitted effect of over 35% in size
# Conditions: CellTox Green fluorescence; series mostly up to 76.8 µM
# Outline: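 Cells (HEK293, 600/well) and dye reagent are dispensed together. After 5 h at 37 C, 23 nL compound is pinned in. Plates stay at 37 C for 40 h with fluorescence read at 0h, 8h, 16h, 24h, 32h and 40h.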
# Potency is read from the fitted curve at half-maximal effect.
Compound,Potency,cytotoxicity increase
CC(C)O,inactive,–
NC(=O)Cc1cccc(C(=O)c2ccccc2)c1N,inactive,–
Cc1cc(S(=O)(=O)O)c(N)cc1Cl,inactive,–
Cc1ccc(C=O)s1,43.6 µM (active),–
CCCC1CCC(=O)O1 (stereo not drawn),inactive,–
O=Cc1ccc(F)c(Br)c1,inactive,–
O=c1oc2c(O)c(O)cc3c(=O)oc4c(O)c(O)cc1c4c23,–,7.37% [at 15.8 µM] (inactive)
C[C@@H](N)C(=O)O,inactive,–
O=C1CCCCC1C1CCCCC1 (stereo not drawn),inactive,–
CCCCCCCCCCCCOCCOS(=O)(=O)O,19.5 µM (active),–
O=C(O)c1cccc(Cl)c1Cl,inactive,–
CCCS(=O)c1ccc2nc(NC(=O)OC)[nH]c2c1 (stereo not drawn),inactive,–
Oc1ccccc1F,inactive,–
CNCCC(Oc1ccccc1OC)c1ccccc1 (stereo not drawn),inactive,–
CCN1CC(CCN2CCOCC2)C(c2ccccc2)(c2ccccc2)C1=O (stereo not drawn),inactive,–
CCC(=O)Nc1ccc(O)cc1,inactive,–
COC(=O)c1ccc2cc(C(=O)OC)ccc2c1,–,-0.0057% [at 15.8 µM] (inactive)
NC(=O)NS(=O)(=O)c1ccc(Cl)cc1,inactive,–
CC1(O)CSC(C)(O)CS1 (stereo not drawn),inactive,–
CCN(O)CC,inactive,–
OCCN(CCO)CCN(CCO)CCO,inactive,–
Cc1ccc(C)c(N)c1,inactive,–
Nc1ccc2ccccc2c1S(=O)(=O)O,inactive,–
CC(=O)Nc1ccc(C)c(Cl)c1,inactive,–
CCCOc1ccc2c(c1)CC[C@@H]1[C@@H]2CC[C@]2(C)C(OC)CC[C@@H]12 (stereo partly drawn),inactive,–
CCCCCCCCCC/C=C/C#N,inactive,–
OCc1ccccc1O,inactive,–
OC[C@H]1O[C@@H](O[C@H]2[C@H](O)[C@@H](O)[C@H](O)O[C@@H]2CO)[C@H](O)[C@@H](O)[C@H]1O,inactive,–
